Measured values as given in PubChem BioAssay (NCATS).
Results filed as inconclusive are left out. Activity calls are given as the source filed them. The call rests on the fitted dose curve; in most records, active means well fitted cell-killing curve with a large enough effect; inconclusive means small, poorly fitted or top-dose-only effect; inactive means flat fitted curve, though single readings scatter. Square brackets hold non-standard residues; d marks the D form. Peptide text beside a SMILES is read from it. * marks the point of attachment. Nva = CCC[C@H](N)C(=O)O; Cbz = O=C(OCc1ccccc1)*

Experiment: Quantitative highthroughput screen to assess conditional lethalithy of NOMO1 cells grown in RPMI1640 with dialyzed fetal bovine serum (RPMI+ds) (AID 1963877); further: nearly all actives have a fitted effect of over 30% in size
Settings: NOMO1 in RPMI+dialyzed FBS viability, ATP luminescence, 48 h; series mostly up to 45.8 µM; viability: at the top concentration
Source text: Assay Provider: Jason Cantor Ph.D.
Department of Biochemistry
University of Wisconsin-Madison, Madison, WI, USA
Chemical screening studies have identified drug sensitivities across hundreds of cancer cell lines but most putative therapeutics fail to translate. Discovery and development of drug candidates in models that more accurately reflect nutrient levels in human blood is a major challenge. Here we performed high-throughput screens in conventional versus Human Plasma-Like Medium (HPLM) to identify compounds that were "missed" when screening using the artificial culture condition. Sets of conditional anticancer compounds spanned phases of clinical development and included non-oncology drugs were assessed. […] We also traced conditional phenotypes for several chemotherapeutics to availability of HPLM-specific metabolites and confirmed others for compounds whose reported targets are encoded by nonessential genes. Our findings establish generalizable strategies for exploiting conditional lethality in HPLM to reveal therapeutic candidates and mechanisms of action in cancer cells.
Described herein are the results of each viability screens against three cell lines: NOMO1 (an acute myeloid leukemia cell line); P12-Ichikawa (a T-cell acute lymphoblastic leukemia); and SEM (a B-cell ALL). Each assay was screened using 3 different cell culture media: homemade human plasma-Like medium with 10% dialyzed fetal bovine serum (HPLM+ds); RPMI1640 with 10% untreated FBS and 5mM glucose (RPMI+s); and RPMI1640 with 10% dialyzed fetal bovine serum and 5 mM glucose (RPMI+ds).
PROTOCOL TABLE (as described by Inglese J, Shamu CE and Guy RK. 2007)
SEQUENCE No. (e.g., 1, 2, 3, etc.); […] (e.g., Cells, Incubation, Reagent, etc.); VALUE and DESCRIPTION.
1; Cells; 5 uL; white, solid bottom 1536-well Greiner assay plate.
2; Compounds; 23 nL; Kalypsis pin tool (Wako USA) equipped with a 1536-well pin head to transfer to the assay plates.
3; Incubation; 48 hours; 37C incubation.
4; Reagent; 3 uL; CellTiter Glo (Promega).
5; Incubation; 5 min, room temperature
6; Detection; Luminescence, Viewlux PerkinElmer.
NOTES (numbers refer to Sequence numbers above)
1. Briefly, 5 ul of cell reagent was dispensed using a Multidrop Combi Dispenser. The NOMO1 and SEM cells were plated at 500 cells/well and the P12-Ichikawa line at 1000 cells/well.
2. After seeding the cells, 23 nL of MIPE 4.1 library compounds (in DMSO) were added to each plate using a Kalypsys 1536 Pintool dispenser. Bortezomib at final concentration of […] and DMSO were added to each plate as positive and negative controls respectively. For each screen, MIPE 4.1 compounds were added over an eleven-point concentration range […] in 3-fold dilutions.
3. Each plate was covered with a stainless steel gasketed lid to prevent evaporation and incubated for 48 hour at 37C, 95% relative humidity, and 5% CO2.
4-5. Three microliter CellTilter-GloTM luminescent substrate mix (Promega) reagent was added to the assay plate and incubated at room temperature for 5 min.
6. The luminescence signal was measured using a ViewLux (PerkinElmer) multiplate reader with a 2 second exposure time per plate. Data for each compound were normalized as percent viability such that measurements for DMSO and the empty well controls in each plate were defined as 100% and 0%, respectively.
Potency means the concentration at half of the fitted maximal effect.

SMILES | viability | Potency
Fc1ccc(C(c2ccc(F)cc2)N2CCN(CC=Cc3ccccc3)CC2)cc1 | 109% (inactive) | –
CC1(C)NC(=O)N(c2ccc([N+](=O)[O-])c(C(F)(F)F)c2)C1=O | 104% (inactive) | –
CCCCS(=N)(=O)CCC(N)C(=O)O (stereo not given) | 94.4% (inactive) | –
Cc1cnc(-c2cnc(NCCNc3ccc(C#N)cn3)nc2-c2ccc(Cl)cc2Cl)[nH]1 | 74.4% (inactive) | –
O=C1NC(=O)C(c2cnc3ccccn23)=C1c1cn2c3c(cccc13)CN(C(=O)N1CCOCC1)CC2 | 111% (inactive) | –
CCN(c1ccccc1)c1cc(NC)[n+](C)c(C)n1 | 108% (inactive) | –
CCC[C@@H](C=O)NC(=O)[C@H](CC(C)C)NC(=O)[C@H](CC(C)C)NC(=O)OCc1ccccc1 (Cbz-Leu-Leu-[Nva]-aldehyde) | – | 2640 nM (active)
CC1(C)CCC(CN2CCN(c3ccc(C(=O)NS(=O)(=O)c4ccc(NCC5CCOCC5)c([N+](=O)[O-])c4)c(Oc4cnc5[nH]ccc5c4)c3)CC2)=C(c2ccc(Cl)cc2)C1 | – | 105 nM (active)
O=C1NCCc2[nH]c(-c3ccncc3)cc21 | – | 20900 nM (active)
Clc1ccc(C(c2ccc(Cl)cc2)n2cc[n+](CC(OCc3ccc(Cl)cc3Cl)c3ccc(Cl)cc3Cl)c2)cc1 (stereo not given) | – | 26400 nM (active)
CCCCN(CCCC)C(=O)CN1C[C@H](c2ccc3c(c2)OCO3)[C@@H](C(=O)O)[C@@H]1c1ccc(OC)cc1 | 78.8% (inactive) | –
CC(C)C(C)C=CC(C)C1CCC2C3=CC=C4CC(O)CCC4(C)C3CCC21C (stereo not given) | 99.1% (inactive) | –
CC(C)[C@H](O)C(=O)N[C@@H](C)C(=O)N[C@@H]1C(=O)N(C)CCc2ccccc21 | 101% (inactive) | –
COc1ccc2c(c1)c(CC(=O)OCC(=O)O)c(C)n2C(=O)c1ccc(Cl)cc1 | 93.3% (inactive) | –
CC[C@H](CO)Nc1nc(NCc2ccccc2)c2ncn(C(C)C)c2n1 | 89.7% (inactive) | –
CN1[C@H]2CC[C@H]1CC(OC(=O)c1c[nH]c3ccccc13)C2 (stereo not given in full) | 91.4% (inactive) | –
Nc1nc(=S)c2[nH]cnc2[nH]1 | – | 7430 nM (active)
C[C@@H]1COC(Nc2ccc3ncnc(Nc4ccc(OCc5nccs5)c(Cl)c4)c3c2)=N1 | 59.6% (inactive) | –
Cn1c(N2CCCCS2(=O)=O)nc(C(=O)NCc2ccc(F)cc2)c(O)c1=O | 90.4% (inactive) | –
CC(C)(C(=O)NCC(F)(F)C(F)(F)F)C(=O)N[C@@H]1C(=O)Nc2ccccc2-c2ccccc21 | – | 1870 nM (active)

SMILES | viability | Potency
CC(C)C[C@@H](N)[C@H](O)C(=O)N[C@H](C(=O)N[C@H](C(=O)N[C@@H](CC(=O)O)C(=O)O)C(C)C)C(C)C | 103% (inactive) | –
Nc1ccc(S(=O)(=O)Nc2ncccn2)cc1 | 103% (inactive) | –
CC(=O)Oc1ccccc1C(=O)Nc1ncc([N+](=O)[O-])s1 | 80.7% [at 92.2 µM] (inactive) | –
CC1(C)CC(=O)c2c(C(F)(F)F)nn(-c3ccc(C(N)=O)c(NC4CCC(O)CC4)c3)c2C1 (stereo not given) | – | 187 nM (active)
CCCCCCCCCCCCCCCC(=O)OC[C@@H](NC(=O)C(Cl)Cl)[C@H](O)c1ccc([N+](=O)[O-])cc1 | 114% (inactive) | –
CC12CC3CC(C)(C1)CC(N)(C3)C2 | – | 18700 nM (active)
CCC1(C)CC(=O)NC1=O (stereo not given) | 102% (inactive) | –
C[C@@H]1[C@H](C)CC[C@]2(C(=O)O)CC[C@]3(C)C(=CC[C@@H]4[C@@]5(C)C[C@@H](O)[C@H](O)[C@@](C)(CO)[C@H]5CC[C@]43C)[C@@H]12 | 96% (inactive) | –
COc1cc2c(cc1OC)C1CC(=O)C(CC(C)C)CN1CC2 (stereo not given) | 105% (inactive) | –
CNC[C@H](O)c1ccc(O)c(O)c1 | 100% [at 92.2 µM] (inactive) | –
COc1ccccc1-c1cccc(-c2c(O)c3cc(C#N)c(Cl)cc3[nH]c2=O)c1 | – | 19100 nM (active)
O=c1[nH]c(=O)n([C@H]2C[C@@H](O)[C@@H](CO)O2)cc1I | 72.5% (inactive) | –
O=c1[nH]c(-c2ccc(C(F)(F)F)cc2)nc2c1CSCC2 | 102% (inactive) | –
CC[C@]1(O)C[C@@H]2CN(CCc3c([nH]c4ccccc34)[C@@](C(=O)OC)(c3cc4c(cc3OC)N(C=O)[C@@H]3C45CCN4CC=C[C@](CC)([C@H]45)[C@@H](OC(C)=O)[C@]3(O)C(=O)OC)C2)C1 (stereo not given in full) | 96.1% (inactive) | –
Clc1ccc(CCC(Cn2ccnc2)Sc2c(Cl)cccc2Cl)cc1 (stereo not given) | 80.6% (inactive) | –
CNC(=O)c1ccc(N2C(=S)N(c3cnc(C#N)c(C(F)(F)F)c3)C(=O)C23CCC3)cc1F | – | 2350 nM (active)
COc1cc(Cl)cn2c(-c3cccc(NC4CNC4)n3)cnc12 | 87.5% (inactive) | –
COc1ccc(C(C)=O)c(O)c1 | – | 2960 nM (active)
N[C@@H](C(=O)N[C@@H]1C(=O)N2C(C(=O)O)=C(Cl)CS[C@H]12)c1ccccc1 | 102% (inactive) | –
S=P(N1CC1)(N1CC1)N1CC1 | 101% (inactive) | –
